# Legend:
# [1] = target: Mitogen-activated protein kinase 3 (Homo sapiens) (UniProt P27361); conditions: at 1 µM
# [2] = target: Mitogen-activated protein kinase 3 (Homo sapiens) (UniProt P27361); conditions: at 10 µM
# [3] = target: Mitogen-activated protein kinase 1 (Homo sapiens) (UniProt P28482); conditions: at 1 µM
# [4] = target: Mitogen-activated protein kinase 1 (Homo sapiens) (UniProt P28482); conditions: at 10 µM
# [5] = target: MAP kinase-activated protein kinase 2 (Homo sapiens) (UniProt P49137); conditions: at 1 µM
# [6] = target: MAP kinase-activated protein kinase 2 (Homo sapiens) (UniProt P49137); conditions: at 10 µM
# [7] = target: MAP kinase-activated protein kinase 3 (Homo sapiens) (UniProt Q16644); conditions: at 1 µM
# [8] = target: MAP kinase-activated protein kinase 3 (Homo sapiens) (UniProt Q16644); conditions: at 10 µM
# [9] = target: Serine/threonine-protein kinase MARK1 (Homo sapiens) (UniProt Q9P0L2); conditions: at 1 µM
# [10] = target: Serine/threonine-protein kinase MARK1 (Homo sapiens) (UniProt Q9P0L2); conditions: at 10 µM
# [11] = target: Dual specificity mitogen-activated protein kinase kinase 1 (Homo sapiens) (UniProt Q02750); conditions: at 1 µM
# [12] = target: Dual specificity mitogen-activated protein kinase kinase 1 (Homo sapiens) (UniProt Q02750); conditions: at 10 µM
# [13] = target: Maternal embryonic leucine zipper kinase (Homo sapiens) (UniProt Q14680); conditions: at 1 µM
# [14] = target: Maternal embryonic leucine zipper kinase (Homo sapiens) (UniProt Q14680); conditions: at 10 µM
# [15] = target: Misshapen-like kinase 1 (Homo sapiens) (UniProt Q8N4C8); conditions: at 1 µM
# [16] = target: Misshapen-like kinase 1 (Homo sapiens) (UniProt Q8N4C8); conditions: at 10 µM
# [17] = target: T1, Dual specificity mitogen-activated protein kinase kinase 6 (Homo sapiens) (UniProt P52564); conditions: at 1 µM
# T1 sequence (whole entry): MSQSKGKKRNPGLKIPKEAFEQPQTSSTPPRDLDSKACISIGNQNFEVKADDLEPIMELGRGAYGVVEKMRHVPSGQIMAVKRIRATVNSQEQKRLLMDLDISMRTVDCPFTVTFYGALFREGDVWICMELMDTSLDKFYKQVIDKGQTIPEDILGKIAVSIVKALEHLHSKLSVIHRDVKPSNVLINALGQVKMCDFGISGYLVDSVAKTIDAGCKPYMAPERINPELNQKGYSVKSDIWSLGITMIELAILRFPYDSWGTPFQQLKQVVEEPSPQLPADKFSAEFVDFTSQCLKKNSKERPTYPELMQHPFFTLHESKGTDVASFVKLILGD
# [18] = target: T1, Dual specificity mitogen-activated protein kinase kinase 6 (Homo sapiens); conditions: at 10 µM
# [19] = target: T2, Dual specificity mitogen-activated protein kinase kinase 7 (Homo sapiens) (UniProt O14733); conditions: at 1 µM
# T2 sequence (whole entry): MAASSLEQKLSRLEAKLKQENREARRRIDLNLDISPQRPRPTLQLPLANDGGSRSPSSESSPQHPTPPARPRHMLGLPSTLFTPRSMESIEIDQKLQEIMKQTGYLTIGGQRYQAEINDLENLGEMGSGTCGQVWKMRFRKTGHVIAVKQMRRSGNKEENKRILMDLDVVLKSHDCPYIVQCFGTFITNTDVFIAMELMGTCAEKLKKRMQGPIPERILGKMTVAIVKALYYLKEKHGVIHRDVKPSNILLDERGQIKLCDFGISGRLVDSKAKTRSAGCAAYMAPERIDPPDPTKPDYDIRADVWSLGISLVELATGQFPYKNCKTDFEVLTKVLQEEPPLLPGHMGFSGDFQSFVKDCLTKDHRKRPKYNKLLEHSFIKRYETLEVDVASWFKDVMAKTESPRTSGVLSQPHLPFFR
# [20] = target: T2, Dual specificity mitogen-activated protein kinase kinase 7 (Homo sapiens); conditions: at 10 µM
# Chain of Serine/threonine-protein kinase MARK1 (Homo sapiens) (Q9P0L2 whole entry, looked up): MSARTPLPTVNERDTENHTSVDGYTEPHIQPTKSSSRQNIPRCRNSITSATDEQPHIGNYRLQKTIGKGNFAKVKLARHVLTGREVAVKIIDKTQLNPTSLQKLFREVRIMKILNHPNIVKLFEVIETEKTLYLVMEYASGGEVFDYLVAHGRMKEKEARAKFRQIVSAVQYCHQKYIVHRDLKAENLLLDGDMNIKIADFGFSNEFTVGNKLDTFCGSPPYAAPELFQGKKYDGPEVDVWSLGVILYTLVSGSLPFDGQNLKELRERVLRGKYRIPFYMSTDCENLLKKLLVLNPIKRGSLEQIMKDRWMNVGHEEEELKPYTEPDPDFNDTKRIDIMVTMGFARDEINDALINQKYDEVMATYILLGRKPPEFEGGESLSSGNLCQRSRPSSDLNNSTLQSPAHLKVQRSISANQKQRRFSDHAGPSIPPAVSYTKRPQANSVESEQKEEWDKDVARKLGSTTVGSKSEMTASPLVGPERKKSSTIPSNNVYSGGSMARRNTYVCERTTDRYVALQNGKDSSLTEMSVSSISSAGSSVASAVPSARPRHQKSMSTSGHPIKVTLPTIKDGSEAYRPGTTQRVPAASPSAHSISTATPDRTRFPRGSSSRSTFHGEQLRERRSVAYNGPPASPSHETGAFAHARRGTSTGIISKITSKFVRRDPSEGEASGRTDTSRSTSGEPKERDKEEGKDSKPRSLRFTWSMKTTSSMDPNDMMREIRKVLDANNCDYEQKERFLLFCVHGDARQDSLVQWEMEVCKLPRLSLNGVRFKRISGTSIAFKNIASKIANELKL
# Chain of Mitogen-activated protein kinase 3 (Homo sapiens) (P27361 whole entry): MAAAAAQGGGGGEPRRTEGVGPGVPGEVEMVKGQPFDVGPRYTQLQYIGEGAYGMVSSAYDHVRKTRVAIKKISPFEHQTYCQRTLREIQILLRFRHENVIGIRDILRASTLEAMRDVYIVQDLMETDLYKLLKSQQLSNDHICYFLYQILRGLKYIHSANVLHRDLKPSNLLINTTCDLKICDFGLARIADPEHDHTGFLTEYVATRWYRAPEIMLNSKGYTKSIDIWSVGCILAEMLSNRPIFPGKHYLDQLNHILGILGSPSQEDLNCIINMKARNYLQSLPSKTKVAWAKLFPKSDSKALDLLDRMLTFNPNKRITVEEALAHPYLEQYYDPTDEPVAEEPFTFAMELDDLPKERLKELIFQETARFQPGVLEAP
# Chain of Misshapen-like kinase 1 (Homo sapiens) (Q8N4C8 whole entry, looked up): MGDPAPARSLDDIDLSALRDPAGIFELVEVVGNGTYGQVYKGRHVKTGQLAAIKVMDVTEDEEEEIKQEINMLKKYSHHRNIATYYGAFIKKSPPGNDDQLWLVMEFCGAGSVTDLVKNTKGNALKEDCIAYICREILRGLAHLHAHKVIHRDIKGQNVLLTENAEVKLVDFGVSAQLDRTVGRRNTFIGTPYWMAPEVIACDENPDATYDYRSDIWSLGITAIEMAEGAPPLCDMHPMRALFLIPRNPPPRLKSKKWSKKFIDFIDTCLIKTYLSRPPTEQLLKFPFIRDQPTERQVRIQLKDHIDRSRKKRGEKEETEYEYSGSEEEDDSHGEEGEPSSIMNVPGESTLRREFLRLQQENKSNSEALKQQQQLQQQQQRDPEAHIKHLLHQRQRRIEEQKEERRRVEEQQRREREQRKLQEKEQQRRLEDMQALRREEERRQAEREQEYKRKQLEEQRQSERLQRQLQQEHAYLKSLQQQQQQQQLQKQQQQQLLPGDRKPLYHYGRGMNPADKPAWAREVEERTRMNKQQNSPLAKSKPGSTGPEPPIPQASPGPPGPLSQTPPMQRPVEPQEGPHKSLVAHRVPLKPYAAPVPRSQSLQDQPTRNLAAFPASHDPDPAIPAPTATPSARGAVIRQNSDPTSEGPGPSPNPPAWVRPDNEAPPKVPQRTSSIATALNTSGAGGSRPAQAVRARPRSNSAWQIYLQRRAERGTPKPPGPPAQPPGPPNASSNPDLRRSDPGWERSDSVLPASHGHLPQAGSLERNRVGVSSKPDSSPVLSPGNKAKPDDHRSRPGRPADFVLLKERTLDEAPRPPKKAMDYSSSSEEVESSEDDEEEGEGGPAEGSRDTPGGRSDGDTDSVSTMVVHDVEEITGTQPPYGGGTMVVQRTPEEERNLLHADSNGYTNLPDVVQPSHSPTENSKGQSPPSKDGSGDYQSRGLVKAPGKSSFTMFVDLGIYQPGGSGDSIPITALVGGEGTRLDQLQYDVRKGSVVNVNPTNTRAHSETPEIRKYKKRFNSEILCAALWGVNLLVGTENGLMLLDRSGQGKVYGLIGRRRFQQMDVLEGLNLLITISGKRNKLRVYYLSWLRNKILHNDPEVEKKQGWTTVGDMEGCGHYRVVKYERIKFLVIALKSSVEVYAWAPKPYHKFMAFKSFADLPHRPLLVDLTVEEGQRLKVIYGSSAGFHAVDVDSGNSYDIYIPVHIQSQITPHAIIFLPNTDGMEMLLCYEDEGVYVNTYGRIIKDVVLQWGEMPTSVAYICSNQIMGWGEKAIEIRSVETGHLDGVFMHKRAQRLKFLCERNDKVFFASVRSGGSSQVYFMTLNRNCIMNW
# Chain of Dual specificity mitogen-activated protein kinase kinase 1 (Homo sapiens) (Q02750 whole entry): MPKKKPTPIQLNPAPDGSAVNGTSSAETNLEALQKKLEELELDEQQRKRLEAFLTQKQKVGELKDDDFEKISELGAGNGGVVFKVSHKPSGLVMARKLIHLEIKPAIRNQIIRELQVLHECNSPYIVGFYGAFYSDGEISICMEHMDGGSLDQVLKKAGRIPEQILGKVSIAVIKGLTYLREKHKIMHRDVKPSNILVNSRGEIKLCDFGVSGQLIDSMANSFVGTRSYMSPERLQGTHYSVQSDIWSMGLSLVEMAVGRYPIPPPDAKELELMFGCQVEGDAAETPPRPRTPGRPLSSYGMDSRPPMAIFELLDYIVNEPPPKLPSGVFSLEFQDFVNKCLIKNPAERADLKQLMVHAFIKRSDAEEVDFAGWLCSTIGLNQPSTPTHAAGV
# Chain of MAP kinase-activated protein kinase 2 (Homo sapiens) (P49137 whole entry, looked up): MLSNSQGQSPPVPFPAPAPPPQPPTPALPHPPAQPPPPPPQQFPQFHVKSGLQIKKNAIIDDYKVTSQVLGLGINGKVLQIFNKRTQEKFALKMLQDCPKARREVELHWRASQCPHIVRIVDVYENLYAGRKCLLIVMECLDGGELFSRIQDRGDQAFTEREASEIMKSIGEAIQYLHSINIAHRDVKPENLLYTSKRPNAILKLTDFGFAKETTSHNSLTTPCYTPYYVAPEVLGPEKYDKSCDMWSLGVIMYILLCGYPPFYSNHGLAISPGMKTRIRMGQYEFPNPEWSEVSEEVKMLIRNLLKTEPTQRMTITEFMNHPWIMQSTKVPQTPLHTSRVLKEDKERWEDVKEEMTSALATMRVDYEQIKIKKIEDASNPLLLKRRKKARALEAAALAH
# Chain of Maternal embryonic leucine zipper kinase (Homo sapiens) (Q14680 whole entry, looked up): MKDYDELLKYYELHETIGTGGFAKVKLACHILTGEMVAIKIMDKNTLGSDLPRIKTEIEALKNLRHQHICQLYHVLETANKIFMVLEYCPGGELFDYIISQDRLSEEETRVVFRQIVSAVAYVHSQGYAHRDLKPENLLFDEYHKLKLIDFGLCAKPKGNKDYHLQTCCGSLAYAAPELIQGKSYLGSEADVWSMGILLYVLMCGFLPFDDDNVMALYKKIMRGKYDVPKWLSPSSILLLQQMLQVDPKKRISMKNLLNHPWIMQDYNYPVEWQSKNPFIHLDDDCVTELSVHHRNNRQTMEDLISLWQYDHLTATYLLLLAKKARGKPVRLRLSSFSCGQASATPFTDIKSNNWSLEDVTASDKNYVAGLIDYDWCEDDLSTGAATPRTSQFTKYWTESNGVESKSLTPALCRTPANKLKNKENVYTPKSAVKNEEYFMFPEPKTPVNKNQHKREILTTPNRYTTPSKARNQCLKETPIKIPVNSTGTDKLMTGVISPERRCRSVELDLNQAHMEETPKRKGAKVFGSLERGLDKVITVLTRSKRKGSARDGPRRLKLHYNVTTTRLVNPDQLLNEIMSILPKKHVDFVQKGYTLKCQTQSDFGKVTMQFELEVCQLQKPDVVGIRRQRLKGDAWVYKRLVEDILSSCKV
# Chain of MAP kinase-activated protein kinase 3 (Homo sapiens) (Q16644 whole entry, looked up): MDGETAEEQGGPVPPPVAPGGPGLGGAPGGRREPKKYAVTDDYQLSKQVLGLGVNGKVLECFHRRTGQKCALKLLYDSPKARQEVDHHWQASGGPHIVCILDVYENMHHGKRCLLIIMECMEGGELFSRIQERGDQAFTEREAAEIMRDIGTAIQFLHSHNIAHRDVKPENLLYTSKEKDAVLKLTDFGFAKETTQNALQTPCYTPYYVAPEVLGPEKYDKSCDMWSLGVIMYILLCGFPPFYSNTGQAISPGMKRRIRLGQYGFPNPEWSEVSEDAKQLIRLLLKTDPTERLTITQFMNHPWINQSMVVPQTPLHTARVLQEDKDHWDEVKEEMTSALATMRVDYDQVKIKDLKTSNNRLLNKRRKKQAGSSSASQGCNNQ
# Chain of Mitogen-activated protein kinase 1 (Homo sapiens) (P28482 whole entry): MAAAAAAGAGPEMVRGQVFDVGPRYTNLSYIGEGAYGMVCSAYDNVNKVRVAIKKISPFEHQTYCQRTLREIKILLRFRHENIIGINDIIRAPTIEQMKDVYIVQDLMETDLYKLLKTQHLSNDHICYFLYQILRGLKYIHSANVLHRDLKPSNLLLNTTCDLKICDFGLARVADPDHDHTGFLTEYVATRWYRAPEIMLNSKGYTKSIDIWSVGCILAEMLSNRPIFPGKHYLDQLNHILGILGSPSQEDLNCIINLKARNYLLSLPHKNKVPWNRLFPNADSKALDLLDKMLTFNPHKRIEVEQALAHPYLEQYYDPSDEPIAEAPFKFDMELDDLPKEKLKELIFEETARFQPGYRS
compound,measurement,setting,value
O=c1[nH]c2ccccc2n1C1CCN(Cc2ccc(-c3nc4cc5[nH]cnc5cc4nc3-c3ccccc3)cc2)CC1,residual activity,[1],105%
same,residual activity,[2],67%
same,residual activity,[3],108%
same,residual activity,[4],107%
same,residual activity,[5],107%
same,residual activity,[6],103%
same,residual activity,[7],106%
same,residual activity,[8],90%
same,residual activity,[9],99%
same,residual activity,[10],90%
same,residual activity,[11],127%
same,residual activity,[12],62%
same,residual activity,[13],94%
same,residual activity,[14],65%
same,residual activity,[15],97%
same,residual activity,[16],80%
same,residual activity,[17],80%
same,residual activity,[18],90%
same,residual activity,[19],112%
same,residual activity,[20],112%
CC[n+]1c(/C=C/N(C)c2ccccc2)n(-c2ccccc2)c2ccc(-c3nc4ccccc4s3)cc21,residual activity,[7],100%
COC(=O)[C@@]1(O)C[C@H]2O[C@]1(C)n1c3ccccc3c3c4c(c5c6ccccc6n2c5c31)C(=O)NC4,residual activity,[1],10%
same,residual activity,[2],-1%
same,residual activity,[3],5%
same,residual activity,[4],-3%
same,residual activity,[5],0%
same,residual activity,[6],-6%
same,residual activity,[7],47%
same,residual activity,[8],2%
same,residual activity,[9],0%
same,residual activity,[10],0%
same,residual activity,[13],1%
same,residual activity,[14],-1%
same,residual activity,[15],0%
same,residual activity,[16],1%
same,residual activity,[19],7%
same,residual activity,[20],0%
COc1ccc2c(c1)/C(=C/c1cnc[nH]1)C(=O)N2,residual activity,[3],97%
same,residual activity,[4],35%
same,residual activity,[5],99%
same,residual activity,[6],99%
same,residual activity,[8],123%
same,residual activity,[9],32%
same,residual activity,[10],4%
same,residual activity,[11],62%
same,residual activity,[12],11%
same,residual activity,[13],24%
same,residual activity,[14],3%
same,residual activity,[15],68%
same,residual activity,[16],14%
same,residual activity,[19],71%
same,residual activity,[20],16%
c1cc(-c2cnn3cc(-c4ccc(OCCN5CCCCC5)cc4)cnc23)ccn1,residual activity,[1],101%
same,residual activity,[2],104%
same,residual activity,[8],84%
same,residual activity,[9],60%
same,residual activity,[10],16%
same,residual activity,[11],123%
same,residual activity,[12],117%
same,residual activity,[13],5%
same,residual activity,[14],-1%
same,residual activity,[15],59%
same,residual activity,[16],13%
CC(C)n1cnc2c(NCc3ccccc3)nc(NCCCO)nc21,residual activity,[7],91%
CC(C)(C)c1cc(C=C(C#N)C#N)cc(Br)c1O,residual activity,[1],129%
same,residual activity,[2],97%
same,residual activity,[3],105%
same,residual activity,[4],104%
same,residual activity,[5],104%
same,residual activity,[7],107%
same,residual activity,[8],69%
same,residual activity,[9],105%
same,residual activity,[11],113%
same,residual activity,[12],96%
same,residual activity,[15],122%
same,residual activity,[16],113%
same,residual activity,[18],115%
same,residual activity,[20],102%
N/C(=N\[N+](=O)[O-])N/N=C\c1ccc(-c2cccc([N+](=O)[O-])c2)o1,residual activity,[1],94%
same,residual activity,[2],99%
same,residual activity,[8],88%
same,residual activity,[9],98%
same,residual activity,[10],85%
same,residual activity,[13],92%
same,residual activity,[14],85%
same,residual activity,[15],99%
same,residual activity,[16],78%
same,residual activity,[17],88%
same,residual activity,[18],83%
COc1cc2ncnc(Nc3ccc(O)c(Br)c3)c2cc1OC,residual activity,[7],124%
NC(=O)c1ccc2[nH]c(-c3ccc(Oc4ccc(Cl)cc4)cc3)nc2c1,residual activity,[7],111%
O=C1Cc2c([nH]c3ccc([N+](=O)[O-])cc23)-c2ccccc2N1,residual activity,[7],75%
Cc1nc(-c2ccccc2)c(-c2ccncc2)o1,residual activity,[7],103%
O=C1Nc2ccc3ncsc3c2/C1=C/c1c[nH]cn1,residual activity,[1],5%
same,residual activity,[2],0%
same,residual activity,[3],4%
same,residual activity,[4],-3%
same,residual activity,[5],82%
same,residual activity,[6],67%
same,residual activity,[7],103%
same,residual activity,[8],99%
same,residual activity,[9],9%
same,residual activity,[10],0%
same,residual activity,[11],15%
same,residual activity,[12],1%
same,residual activity,[13],6%
same,residual activity,[14],1%
same,residual activity,[15],27%
same,residual activity,[16],6%
same,residual activity,[17],-1%
same,residual activity,[18],1%
same,residual activity,[19],43%
same,residual activity,[20],12%
Ic1cccc(CSc2nnc(-c3ccncc3)o2)c1,residual activity,[7],111%
CCc1nc(-c2ccc(OC)cc2)[nH]c1-c1ccncc1,residual activity,[1],100%
same,residual activity,[5],64%
same,residual activity,[6],82%
same,residual activity,[7],121%
same,residual activity,[8],118%
same,residual activity,[14],65%
O=c1cc(-c2cccc3c2Sc2ccccc2S3)oc(N2CCOCC2)c1,residual activity,[7],115%
O=C1NC(=O)/C(=C/c2ccc3c(c2)OC(F)(F)O3)S1,residual activity,[7],95%
